Screens (PubChem BioAssay)
Most compounds without a hit are left out; they make up all but 17% or so of the library.
HT1080NT lethal: kills 2HG-producing HT-1080-NT fibrosarcoma cells. HT-1080-NT fibrosarcoma viability, CellTiter-Glo ATP luminescence, 48 h. Potency, µM (doses to about 46.1 µM), for inactives: top-dose activity, negative = less viability, most hits filed as cytotoxic. 360,000 compounds, 1.6% hits. AID 686970;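 further: NT is the 2HG producing partner of a matched IDH1 knockdown line; 0% = DMSO-treated cells and -100% = media-only wells without cells; nearly all actives have a fitted effect of over 55% in size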
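Fibrosarcoma NT cells, 750 per well in 5% FBS RPMI, were exposed to compound for 48 hours. Viability: CellTiter-Glo luminescence.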
DT40 TDP1 CPT: DT40-hTDP1 cell growth loss with CPT; Potency, µM (doses to about 46.2 µM), without a hit: top-dose activity change, negative = growth inhibition, most hits filed as inhibitors; 420,000 compounds, 12% hits; chicken DT40 Tdp1-/-;hTDP1 cells + 20 nM CPT, ATP luminescence, 48 h; AID 686979; further: on the % scale 0 is the no-effect control and ±100 the full control effect; nearly all actives have a fitted effect of over 55% in size
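Chicken DT40 Tdp1-/- cells complemented with human TDP1, 400 cells/well, exposed to compounds plus 20 nM camptothecin for at least 48 h at 37 C; viability read as ATP content by CellTiter-Glo luminescence.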
DT40 TDP1 no CPT: qHTS for Inhibitors of human tyrosyl-DNA phosphodiesterase 1 (TDP1): qHTS in cells in absence of CPT; DT40 Tdp1-/- hTDP1 cells, no CPT, ATP luminescence, 48 h; AID 686978, 2013; 420,000 compounds, 15% hits; Potency, µM (titrated, usually from 46.2 µM), for the others: top-dose activity change, negative = growth inhibition, hits mostly inhibitors; further: on the % scale 0 is the no-effect control and ±100 the full control effect; nearly all actives have a fitted effect of over 55% in size
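DT40 Tdp1-/-;hTDP1 cells, no CPT (DMSO vehicle only), 400 cells/well; compounds pin-transferred; ≥48 hr, 37 °C; CellTiter-Glo 30 min RT dark, luminescence read.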
TGFb inhibitor: inhibitors of TGF-b signaling. HepG2 CAGA-GFP TGF-b/SMAD3 reporter, GFP fluorescence, 18 h; TGF-beta stimulated, 500 pg/mL final. 410,000 compounds, 1.2% hits. AID 588855. Potency, µM (titrated, usually from 46.1 µM), inactives show top-dose activity, negative = inhibition, actives largely listed as inhibitors; further: on the % scale 0 is the no-effect control and ±100 the full control effect; nearly all actives have a fitted effect of over 65% in size
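Cell-based qHTS in HEPG2 carrying a CAGA-GFP Smad reporter; compounds added before 500 pg/mL final TGF-beta, 18 h incubation at 37 degrees C, GFP fluorescence quantified per cell by imaging cytometry.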
HepG2 tox: kills HepG2 cells in TGF-b inhibitor counter-screen | Potency, µM (top dose mostly 46.1 µM), for the others: top-dose activity change, negative = cytotoxicity, usual class: cytotoxic | 410,000 compounds, 0.76% hits | HepG2 CAGA-GFP viability, ATP luminescence, 18 h | AID 588856
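CellTiter-Glo luminescence gave cytotoxicity after 18 hours at 37 degrees C. The cells were HepG2 CAGA-GFP in 1% FBS DMEM, stimulated with 500 pg/mL TGF-beta after compound addition. %Activity was normalised to no-cell wells (complete cell-killing) and DMSO (no toxicity), and curves were fitted and classified.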
HT1080 IDH1KD tx: HT-1080 IDH1 knockdown cell toxicity (counter line). 360,000 compounds, 2% hits. HT-1080 IDH1 knockdown viability, ATP luminescence, 48 h. Potency, µM (doses to about 46.1 µM), inactives show at the highest dose activity, negative = toxicity, usual class: cytotoxic;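 further: 0% = DMSO wells and -100% = cell-free medium wells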
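% activity derives from luminescence (CellTiter-Glo), normalised to DMSO and no-cell wells. HT-1080-IDH1KD cells, 750/well, had 48 h compound exposure at 37 °C.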
* marks the source's active call; other numbers are inactive results; ? = inconclusive; . = no result shown. The call rests on the fitted dose curve; in most records, active means well fitted curve in the direction sought with a large enough effect; inconclusive means small, poorly fitted or top-dose-only effect, or another doubt; inactive means no such curve, though single readings can be large; an effect the other way counts as inactive or inconclusive. Potency means the concentration at half of the fitted maximal effect.

SMILES | HT1080NT lethal | DT40 TDP1 CPT | DT40 TDP1 no CPT | TGFb inhibitor | HepG2 tox | HT1080 IDH1KD tx
C/C=C(/C(=C/C)c1ccc(O)cc1)c1ccc(O)cc1 | 19.7% | ? | ? | ? | -96.0% | 11.3%
COc1cc(CC(=O)OCc2cccc([N+](=O)[O-])c2)cc(OC)c1OC | 1.6% | 0.1% | ? | 8.1% | -6.0% | -15.2%
CCn1c(COc2ccccc2C)nnc1SCC(=O)N1CCN(c2ccccc2)CC1 | ? | ? | 23.1µM* | ? | -19.6% | -22.0%
CCOc1ccc(S(=O)(=O)N2CCOCC2)cc1NC(=O)CSCc1ccc(C)cc1 | 8.2µM* | 5.17µM* | 4.61µM* | -5.5% | -7.9% | ?
CCN(CCCNC(=O)C1CCN(S(=O)(=O)N2CCC3(CC2)OCCO3)CC1)c1ccccc1 | -5.6% | -18.0% | -11.9% | -0.4% | 5.5% | 0.2%
Cc1ccc(C(=O)/C=C/c2ccccc2[N+](=O)[O-])cc1 | ? | ? | 18.4µM* | ? | -33.3% | ?
Cc1cccn2cc(-c3ccc(S(=O)(=O)N4CCCCC4)cc3)nc12 | -21.4% | ? | ? | 6.4% | -14.8% | -17.0%
COc1cc2c(cc1NC(=O)c1ccccc1F)CCCC2 | -5.4% | ? | 20.6µM* | 0.0% | -8.9% | 2.3%
CCn1c(CN2CCCCC2)nc2cc(NC(=O)c3cc(OC)c(OC)c(OC)c3)ccc21 | . | ? | ? | -0.1% | -37.6% | .
Cc1nc(NCCc2ccccc2)c2oc3ccccc3c2n1 | -16.2% | 8.2µM* | 9.2µM* | 0.0% | -32.5% | ?
COc1ccc(N(CC(=O)N2CCN(c3ccc(F)cc3)CC2)S(=O)(=O)c2c(C)nn(C)c2C)cc1 | . | ? | 23.1µM* | ? | -11.2% | .
CCOc1ccc(C(=O)Nc2c(C(=O)c3ccccc3)oc3ccccc23)cc1 | . | -16.3% | -1.1% | . | 10.3% | .
CCCCCCc1cc2cc(-c3nnc(-c4cccc(Cl)c4)o3)c(=O)oc2cc1O | . | 11.2% | 1.3% | -0.5% | -15.8% | .
CCC(C)NC(=O)Cn1c(=O)n(-c2ccc(C)c(C)c2)c(=O)c2c3c(sc21)CCCCC3 (stereo unspecified) | . | 0.5% | -4.5% | -1.0% | 0.1% | .
CCn1c(C)c(C)c2cc(C(=O)NCc3ccc(OC)cc3OC)ccc21 | . | 18.4µM* | 14.6µM* | ? | -43.1% | .
O=C(COc1ccccc1)NCC(=O)N1CCCC(C(F)(F)F)C1 (stereo unspecified) | -1.8% | -6.6% | -5.8% | 2.6% | 0.7% | 10.1%
Cn1nccc1C(=O)N1CCCC(N2CCN(Cc3ccc4c(c3)OCO4)CC2)C1 (stereo unspecified) | -1.1% | -25.1% | -13.4% | 6.5% | -0.7% | -2.9%
Cc1nc(NC(=O)CN2CCCCC2)sc1C(=O)N(C)C | 9.1% | -9.7% | -7.9% | -6.2% | -3.5% | 9.1%
CC(C)(C)N1C(=O)[C@H]2[C@@H](c3ccc(Br)cc3)N3C(=O)N(c4cccc(Cl)c4)C(=O)[C@@]3(Cc3ccccc3)[C@H]2C1=O | -2.7% | ? | 20.6µM* | -18.7% | -16.8% | 0.6%
COCCNc1nc(Nc2ccc(Cl)cc2F)c2sccc2n1 | -20.3% | 13µM* | 16.4µM* | 14.6% | -14.8% | -22.8%
COc1cccc(C2CC(=O)Nc3c2c(=O)n(C)c2ncnn32)c1OC (stereo unspecified) | . | . | . | 4.4% | -23.2% | .
